# In the supplement of paper PMC6555819:
# Experiments:
# Assay in all cases: PBM binding z-score (relative to random genomic background probes); higher = stronger binding; sequences stand for … in GC…GCGATTGACAGCGTAGAATGAAGG
# [1] = system: FXR:RXRa (NR concentration 270 nM, RXRa partner concentration 90 nM)
# Procedure, shortened: (§1)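 Probes were double-stranded and carried 34-nt variable regions with direct-repeat seeds, single-nucleotide variants, half-site ablations and random human genomic background sequences, printed on custom Agilent 4×180K protein-binding microarrays. Arrays were incubated 1 h with ligand-free nuclear receptor dimers in PBS pH 7.4, 2% milk, 0.02% Triton X-100, 1 mM DTT, 0.2 mg/mL BSA and 0.4 mg/ml salmon testes DNA. Antibodies against each partner (one per run) detected binding, and scanned fluorescence was regression-normalized. Binding z-scores use the random background probes as reference.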
# [2] = system: LXRa:RXRa (NR concentration 270 nM, RXRa partner concentration 90 nM)
# Procedure, shortened: as §1
# [3] = system: LXRa homodimer (NR concentration 270 nM)
# Procedure, shortened: as §1
# [4] = system: LXRb:RXRa (NR concentration 270 nM, RXRa partner concentration 90 nM)
# Procedure, shortened: as §1
# [5] = system: LXRb homodimer (NR concentration 270 nM)
# Procedure, shortened: as §1
# [6] = system: PPARa:RXRa (NR concentration 270 nM, RXRa partner concentration 90 nM)
# Procedure, shortened: as §1
# [7] = system: PPARg:RXRa (NR concentration 180 nM, RXRa partner concentration 90 nM)
# Procedure, shortened: as §1
# [8] = system: PPARg:RXRa 270nM:90nM, anti-RXR (NR concentration 270 nM, RXRa partner concentration 90 nM)
# Procedure, shortened: as §1
# [9] = system: PPARg:RXRa 30nM:10nM, anti-RXR (NR concentration 30 nM, RXRa partner concentration 10 nM)
# Procedure, shortened: as §1
# [10] = system: PPARg:RXRa 90nM:30nM, anti-RXR (NR concentration 90 nM, RXRa partner concentration 30 nM)
# Procedure, shortened: as §1
# [11] = system: PPARg:RXRa DBDmut IVT, anti-RXR (DBD mutation: RXRa K156A/R161A, NR concentration 270 nM, RXRa partner concentration 90 nM)
# Procedure, shortened: as §1
# [12] = system: PPARg:RXRa IVT, anti-PPARg (NR concentration 270 nM, RXRa partner concentration 90 nM)
# Procedure, shortened: as §1
# [13] = system: PPARg DBDmut:RXRa IVT, anti-PPARg (DBD mutation: PPARg1 K132A/R137A, NR concentration 270 nM, RXRa partner concentration 90 nM)
# Procedure, shortened: as §1
# [14] = system: PPARg DBDmut IVT, anti-PPARg (DBD mutation: PPARg1 K132A/R137A, NR concentration 270 nM)
# Procedure, shortened: as §1
# [15] = system: PPARg homodimer (NR concentration 180 nM)
# Procedure, shortened: as §1
# [16] = system: PXR:RXRa (NR concentration 270 nM, RXRa partner concentration 90 nM)
# Procedure, shortened: as §1
# [17] = system: PXR homodimer (NR concentration 270 nM)
# Procedure, shortened: as §1
# [18] = system: RARa:RXR (NR concentration 270 nM, RXRa partner concentration 90 nM)
# Procedure, shortened: as §1
# [19] = system: RARa homodimer (NR concentration 270 nM)
# Procedure, shortened: as §1
# [20] = system: RARb:RXRa (NR concentration 270 nM, RXRa partner concentration 90 nM)
# Procedure, shortened: as §1
Sequence,PBM binding z-score [1],PBM binding z-score [2],PBM binding z-score [3],PBM binding z-score [4],PBM binding z-score [5],PBM binding z-score [6],PBM binding z-score [7],PBM binding z-score [8],PBM binding z-score [9],PBM binding z-score [10],PBM binding z-score [11],PBM binding z-score [12],PBM binding z-score [13],PBM binding z-score [14],PBM binding z-score [15],PBM binding z-score [16],PBM binding z-score [17],PBM binding z-score [18],PBM binding z-score [19],PBM binding z-score [20]
ATATGTAGGTTAAGGGTCATACAGGTTGGTTCGC,4.79,4.61,2.43,4.61,1.28,6.57,12.1,10.2,9.63,12.5,7.57,7.96,4.09,2.15,4.5,5.37,1.88,6.2,2.6,3.76
GCTAGTTGGTCAGTAGAAGGTCACACACCGGTCG,1.88,2.35,2.32,2.24,0.231,2.69,1.13,2.23,0.306,1.54,1.12,2.07,-0.208,0.144,2.88,3.18,1.11,3.73,0.845,3.19
ATATGTAGGGTAAGGGTCATTCAGGTTGGTTCGC,4.75,4.47,2.94,4.47,3.06,6.52,11.9,10.3,11.2,12,6.71,7.53,5.99,4.1,6.25,5.47,4.86,5.19,3.71,3.53
ATCTCTAGGTAGCCAAGTTCAGTGAATGCCGAAC,-0.0679,-0.0761,0.135,0.15,0.335,0.168,-0.118,-0.148,-0.248,-0.291,0.328,0.377,-0.173,0.614,0.13,1.2,0.957,0.266,0.228,0.669
TCTTGTAGATCAACACGAGGTTAAGAAAGATCGA,0.233,1.58,0.248,1.01,-0.293,1.55,0.0854,1.33,2.58,1.94,1.48,1.07,0.862,1,0.489,1.05,0.0696,1.27,0.374,0.536
CAAGCTAGGTCACAGAGGTCAAAGTCCGTGCGTA,7.59,6.83,7.42,6.28,1.9,5.99,6.86,6.52,3.68,5.83,5.16,5.87,0.564,0.34,6.23,6.96,12.1,8.03,2.55,5.47
ATATGTAGGTTTGCTGGGGTCATTCAGACTAGGC,3.58,3.85,1.58,4.47,1.4,4.53,2.69,3.1,0.969,2.19,3.16,3.12,1.39,1.41,1.83,5.71,7.95,4.72,1,2.53
AGAATGAGGTTATACGTAGATCAGGGAGGAAAGT,2.22,1.64,0.0751,1.53,0.198,3.09,1.85,2.09,0.848,1.57,3.75,1.91,1.26,0.799,0.811,1.18,0.618,1.66,0.507,1.47
GCGACTGGGGCAAAGCAGGTTACAATAAGGTTGG,0.383,0.245,-0.467,0.623,-0.699,1.6,1.48,1.49,0.224,0.898,4.73,3.71,-0.466,-0.774,0.387,0.661,-0.376,0.904,-0.625,1.06
TCATATAGGTAAAAGGTGTAAGTCGGTGTGGTAA,1.13,1.12,-0.0427,1.14,0.187,3.18,5.19,6.1,5.92,7.17,4.99,3.58,1.13,0.898,1.04,0.588,0.592,0.719,0.894,0.49
ATCTCTAGGTATGACTCAGTTCAGTGAAGAACGC,0.312,0.266,0.305,0.205,0.789,0.0186,0.264,0.0643,-0.0117,0.0715,0.262,0.638,0.456,1.61,0.371,0.877,1.49,0.389,0.624,0.243
AATCCAGGGTCACTAGGCCAGAGTAGGTACGAAT,5.69,4.8,0.376,3.92,0.621,5.78,7.8,6.61,3.93,5.73,3.69,5.76,1.17,1.11,2.8,3.49,0.164,4.74,0.405,4.36
ACTAGCAGCCCAAGTTTGGGTCACTCAAACAAAG,-0.21,-0.0985,-0.387,0.667,-0.605,0.976,-0.169,0.0773,-0.863,-0.372,-0.54,0.157,-0.825,-0.894,0.227,0.606,-0.424,1.19,-0.533,0.813
TCGAGTAGGTTAGGGCCATTCAGAATGGCGTCGA,0.218,-0.0329,-0.658,-0.207,-1.05,0.58,0.0561,0.722,0.497,0.65,1.63,0.942,-0.334,0.0284,-0.315,0.054,-0.626,-0.18,-0.395,0.699
